We go through 14 compounds from PubChem BioAssay (Tox21).

Unmarked numbers belong to inactive results. Inconclusive results are not listed. Calls of active or inactive are those of the source. Unless noted, calls come from the whole dose curve; as a rule, active = well fitted curve in the direction sought with a large enough effect in the repeat runs; inconclusive = weak or mixed curves; inactive = no such curve, though single readings can be large; an effect the other way counts as inactive or inconclusive.

Assay [1] is described as follows: qHTS assay for small molecules that induce genotoxicity in human embryonic kidney cells expressing luciferase-tagged ATAD5 (AID 651632). Note: nearly all actives have a fitted effect of over 15% in size. An outline of the steps: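 HEK293T cells carrying luciferase-tagged ATAD5 were given compound or DMSO vehicle and incubated 16 hr at 37C, 5% CO2. Luciferase activity was read after 30 min at room temperature with Amplite; a rise signals genotoxic stress.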

The nature of assay [2]: qHTS assay for small molecule agonists of the p53 signaling pathway - cell viability (AID 651633; calls by dose curve; note: nearly all actives have a fitted effect of over 30% in size; note: potency is the fitted concentration of half-maximal effect). An outline of the steps: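 p53RE-bla cells were treated with compound for 16 hours at 37 C. Cytotoxicity was then measured as CellTiter-Glo luminescence after 30 min at room temperature.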
Assay [3] in a line: qHTS assay for small molecules that induce genotoxicity in human embryonic kidney cells expressing luciferase-tagged ATAD5 - cell viability (AID 651634; calls by dose curve; note: nearly all actives have a fitted effect of over 25% in size). An outline of the steps: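 HEK293T cells carrying luciferase-tagged ATAD5, 2,000 cells/well, exposed to compound for 15.5 hr at 37C. Viability read as live-cell protease activity by CellTiter-Fluor fluorescence after 30 min at 37C.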

Assay [4] is described as follows: qHTS assay for small molecule disruptors of the mitochondrial membrane potential - cell viability (AID 720634; calls by dose curve;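 note: human HepG2 liver cancer cells; series mostly up to about 83 µM; nearly all actives have a fitted effect of over 20% in size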). An outline of the steps: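 HepG2 cells, 2,000 per well, attached overnight, then treated 1 hr at 37 C, 5% CO2. Viability read as ATP by CellTiter-Glo luminescence after 30 min at room temperature. Read in the same wells as the m-MPI membrane-potential dye assay.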

A short description of assay [5]: qHTS assay for small molecule disruptors of the mitochondrial membrane potential (AID 720635). An outline of the steps:
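HepG2 cells exposed to compound 1 hr at 37C, then Mito-MPS dye 30 min. Ratio read of aggregate (540/590 nm) versus monomer (490/535 nm) fluorescence.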

A short description of assay [6]: qHTS assay to test for compound auto fluorescence at 590 nm (red) in HepG2 cells (AID 720674). An outline of the steps:
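HepG2 cells, 2,000 per well in MEM with 10% FBS, attached overnight at 37 C, then got 23 nL compound or DMSO. After 1 hr at 37 C, 5% CO2, red fluorescence was read at 540/590 nm against Rose Bengal sodium as reference.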

Assay [7] can be described thus: qHTS assay to test for compound auto fluorescence at 535 nm (green) in HepG2 cells (AID 720675).
Assay [8] is described as follows: qHTS assay to test for compound auto fluorescence at 460 nm (blue) in HEK293 cells (AID 720678). An outline of the steps:
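Blue read-out at excitation 405 nm and emission 460 nm follows overnight compound exposure of HEK293 cells at 37C in 5% CO2. Activity is given as auto fluorescence equivalency to triamterene.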

The nature of assay [9]: qHTS assay to test for compound auto fluorescence at 590 nm (red) in HEK293 cells (AID 720679). An outline of the steps: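 Red channel, Ex/Em 540/590nm; signal expressed as equivalency to Rose Bengal sodium. HEK293, 2,000 cells/well, 10% dialyzed FBS; 23 nL compound pinned after 4-5 hr attachment; overnight 37C/5% CO2 before reading.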
A short description of assay [10]: qHTS assay to test for compound auto fluorescence at 535 nm (green) in HEK293 cell free culture (AID 720682). An outline of the steps:
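Read-out: 485/535 nm fluorescence intensity, calibrated against fluorescein. Medium only (DMEM + 10% FBS, no cells); test compound or DMSO vehicle added by pintool before plate reading.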

The nature of assay [11]: qHTS assay to test for compound auto fluorescence at 590 nm (red) in HEK293 cell free culture (AID 720683). An outline of the steps:
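Cell-free wells of DMEM with 10% FBS received compound, and intrinsic fluorescence was read at excitation/emission 540/590 nm. Values expressed as equivalence to Rose Bengal sodium.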

Assay [12] is described as follows: qHTS assay to test for compound auto fluorescence at 590 nm (red) in HepG2 cell free culture (AID 720684). An outline of the steps: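 Compound was pinned into wells holding MEM with 10% FBS and no cells, and red fluorescence was read at Ex/Em 540/590 nm. Signal is expressed as auto fluorescence equivalency relative to Rose Bengal sodium.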
A short description of assay [13]: qHTS assay to test for compound auto fluorescence at 535 nm (green) in HepG2 cell free culture (AID 720686).
Assay [14] in a line: qHTS assay to test for compound auto fluorescence at 460 nm (blue) in HepG2 cells (AID 720687). An outline of the steps: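 HepG2 cells in MEM with 10% FBS, attached overnight at 37 C, were exposed to compound or DMSO for 1 hr at 37 C, 5% CO2. Blue fluorescence was read at 405/460 nm, with triamterene as reference fluorophore.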
The target of assay [15] is Glucocorticoid receptor (Homo sapiens) (UniProt P04150). Description: qHTS assay to identify small molecule agonists of the glucocorticoid receptor (GR) signaling pathway (AID 720691; active = well fitted activation curve with a large enough effect in the signal ratio in the repeat runs, not every such curve was filed as active; the % refers to the signal ratio). An outline of the steps:
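GR-bla HeLa cells carrying a GRE-driven beta-lactamase reporter, exposed to compounds for 18 h at 37 C. Reporter activation read as fluorescence after 2 h with LiveBLAzer B/G FRET substrate at room temperature.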

For assay [16] the target is unchanged. Description: qHTS assay to identify small molecule antagonists of the glucocorticoid receptor (GR) signaling pathway (AID 720692; active = well fitted inhibition curve with a large enough effect in the signal ratio in the repeat runs, not every such curve was filed as active; the % refers to the signal ratio). An outline of the steps: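 GR-bla HeLa cells carrying a GRE-driven beta-lactamase reporter received compound after 4 h plating, then dexamethasone (5 nM final). After 18 h at 37C, the FRET substrate was loaded for 2 h at room temperature and fluorescence read.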

Assay [17] in a line: qHTS assay to test for compound auto fluorescence at 535 nm (green) in HEK293 cells (AID 720680).
Assay [18] can be described thus: qHTS assay to test for compound auto fluorescence at 460 nm (blue) in HEK293 cell free culture (AID 720681). An outline of the steps: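 Compounds were added to cell-free DMEM with 10% FBS and fluorescence read directly. The blue channel used 405 nm excitation and 460 nm emission, with triamterene as the reference fluorophore.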
The nature of assay [19]: qHTS assay to test for compound auto fluorescence at 460 nm (blue) in HepG2 cell free culture (AID 720685). An outline of the steps:
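Compound (23 nL) or DMSO pinned into cell-free MEM with 10% FBS; blue fluorescence read at 405/460 nm excitation/emission, expressed as auto-fluorescence equivalency to triamterene.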
% is set by controls: 0 for no effect and ±100 for the full control effect.

Glucocorticoid receptor (Homo sapiens), sequence (P04150 whole entry, looked up): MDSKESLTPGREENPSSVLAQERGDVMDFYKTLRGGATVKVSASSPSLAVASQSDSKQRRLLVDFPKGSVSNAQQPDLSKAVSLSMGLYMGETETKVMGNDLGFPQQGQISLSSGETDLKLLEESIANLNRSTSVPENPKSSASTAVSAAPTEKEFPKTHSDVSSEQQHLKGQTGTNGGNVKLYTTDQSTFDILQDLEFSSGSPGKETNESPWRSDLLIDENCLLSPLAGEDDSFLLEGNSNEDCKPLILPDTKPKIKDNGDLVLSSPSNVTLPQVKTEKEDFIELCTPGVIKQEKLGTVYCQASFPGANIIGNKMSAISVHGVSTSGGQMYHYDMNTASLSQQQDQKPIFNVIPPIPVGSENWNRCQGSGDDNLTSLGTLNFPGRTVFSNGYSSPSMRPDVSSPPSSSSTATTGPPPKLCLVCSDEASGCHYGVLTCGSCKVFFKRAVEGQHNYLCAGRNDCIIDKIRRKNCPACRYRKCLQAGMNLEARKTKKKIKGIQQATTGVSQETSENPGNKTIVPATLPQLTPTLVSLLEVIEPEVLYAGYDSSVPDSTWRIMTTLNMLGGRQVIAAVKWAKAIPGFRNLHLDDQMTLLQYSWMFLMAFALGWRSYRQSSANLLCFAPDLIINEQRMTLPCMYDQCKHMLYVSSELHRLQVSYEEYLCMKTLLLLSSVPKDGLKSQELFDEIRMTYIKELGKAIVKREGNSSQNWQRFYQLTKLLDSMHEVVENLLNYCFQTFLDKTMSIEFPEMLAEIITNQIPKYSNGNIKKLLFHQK

On to `C[C@@H]1CN(c2c(F)c(F)c3c(=O)c(C(=O)O)cn(C4CC4)c3c2F)C[C@H](C)N1`, for which the Potency entry in assay [1], in [2], in assay [3], in assay [4], in [5] and in [15] was “inactive” in each case. In addition, the Potency result in assay [16] is “inactive”. Besides, the call in assay [6], in assay [7], in [8], in [9], in assay [10] and in assay [11] was inactive. Besides, the result in assay [12], in assay [13] and in [14] was inactive.

`O=C1CCCCC1C1CCCCC1` (centres undefined): the Potency entry in assay [1], in assay [2], in assay [3], in [4], in assay [15] and in assay [16] was “inactive” throughout. Also, the compound was called inactive in [6], in assay [7], in assay [8], in [9], in [17] and in [18]. The call in assay [10], in [12], in assay [19], in [13] and in assay [14] was inactive.

Consider `CCN(CCCc1ccccc1)CCCc1ccccc1`, for which the Potency entry in [1], in assay [2], in [3] and in assay [4] was “inactive” in each case. The fluorescence, relative to Rose Bengal in assay [6] was 0.32% [at 18.6 µM]. In addition, the fluorescence, % of triamterene in assay [8] was 0.0775% [at 18.6 µM]. Further, the fluorescence, % of fluorescent control in assay [9] was -0.195% [at 18.6 µM]; in [18], -0.0197% [at 18.6 µM]; in [11] it was 0.107% [at 18.6 µM]; in [19], 0.009% [at 18.6 µM]. Besides, in assay [17], the fluorescence, % of fluorescein was 0.159% [at 18.6 µM]. For the same compound, in assay [10], the activity change was 0.0298% [at 18.6 µM]. For the same compound, the fluorescence, % of Rose Bengal in [12] was -0.137% [at 18.6 µM]. Besides, the fluorescence, % of fluorescein control in [13] was 0.0299% [at 18.6 µM].

Regarding `O=C(O)[C@@H](O)[C@H](O)[C@H](O)[C@@H](O)C(=O)O`, the Potency entry in assay [1], in assay [2], in [3], in assay [4] and in assay [5] was “inactive” in each case. In addition, the outcome in assay [6], in assay [7], in assay [8], in [9], in assay [17] and in assay [10] was inactive. Further, the call in [12] and in [14] was inactive.

Take `Cn1cnc2c(F)c(Nc3ccc(Br)cc3Cl)c(C(=O)NOCCO)cc21`: the Potency entry in assay [1], in assay [2], in [3], in assay [4] and in [15] was “inactive” throughout. In addition, the compound was called inactive in [6], in assay [7], in assay [8], in assay [9], in assay [17] and in [18]. The compound was called inactive in assay [10], in assay [19], in assay [13] and in [14].

In the case of `CCCCCCCOC(=O)CCC`, the Potency result in assay [1], in assay [2], in assay [3], in [4], in assay [5] and in assay [15] was “inactive” in each case. The compound was classed as inactive in [6], in assay [8], in assay [17], in [18], in assay [10] and in [11]. The result in assay [12], in assay [19], in assay [13] and in assay [14] was inactive.

As to `CCCCCCCCCCCCOCCOS(=O)(=O)O`, the Potency entry in [1], in assay [3] and in [4] was “inactive” in each case. The Potency in assay [2] was 61.1 µM (active). The result in assay [6], in assay [7], in assay [8], in assay [9], in [17] and in assay [10] was inactive. For the same compound, the compound was called inactive in assay [11], in assay [12], in assay [19], in assay [13] and in assay [14].

Regarding `N#Cc1ccc(C(c2ccc(C#N)cc2)n2cncn2)cc1`, the Potency result in assay [1], in assay [2], in assay [3], in assay [4], in assay [5] and in assay [15] was “inactive” throughout. The Potency result in [16] was “inactive”. Besides, the result in [6], in assay [7], in assay [8], in assay [17], in assay [18] and in [10] was inactive. In addition, the compound was called inactive in assay [11], in assay [12] and in assay [19].

As to `O=c1oc2c(O)c(O)cc3c(=O)oc4c(O)c(O)cc1c4c23`, the Potency result in assay [1], in [2], in assay [3], in [4], in assay [5] and in assay [15] was “inactive” each time. In addition, the Potency entry in assay [16] was “inactive”. In addition, the compound was classed as inactive in assay [6], in [7], in [8], in assay [9], in assay [17] and in assay [10]. In addition, the result in assay [11], in assay [12], in assay [19], in assay [13] and in assay [14] was inactive.

For the compound `Cc1ccc(C)c(N)c1`, the Potency entry in assay [1], in assay [2], in assay [3], in [4], in assay [15] and in [16] was “inactive” each time. Also, the compound was classed as inactive in assay [6], in assay [7], in assay [8], in assay [9], in assay [18] and in assay [10]. The result in assay [11], in assay [12], in assay [19], in [13] and in assay [14] was inactive.

As to `O=C1CCCCCCCCCCC(=O)OCCO1`, the Potency entry in assay [1], in assay [3] and in assay [16] was “inactive” each time. Also, the Potency in [2] is 54.5 µM (active). The result in assay [6], in assay [7], in assay [8], in [17], in assay [10] and in assay [11] was inactive. Further, the call in assay [12], in [19], in assay [13] and in [14] was inactive.

Turning to `CC1=C2[C@H](/C=C(\C)C(=O)O)CC[C@@H](C)[C@H]2CC1`, the Potency entry in assay [1], in [2], in [3], in assay [4] and in [16] was “inactive” each time. Further, the call in assay [6], in assay [7], in assay [8], in [18], in [10] and in assay [19] was inactive. The compound was classed as inactive in assay [14].

As to `CN1CCN(C2=Nc3ccccc3Oc3ccc(Cl)cc32)CC1`, the Potency result in assay [1], in [2], in assay [3], in assay [4] and in assay [15] was “inactive” in each case. Moreover, in [6], the fluorescence, relative to Rose Bengal is 0.128% [at 18.6 µM]. Further, the fluorescence, % of triamterene in assay [8] is 0.0075% [at 18.6 µM]. Also, the fluorescence, % of fluorescent control in assay [9] was 0.151% [at 18.6 µM]; in assay [18] it was 0.0139% [at 18.6 µM]; in [11], 0.0885% [at 18.6 µM]; in [19] it was -0.0109% [at 18.6 µM]; in assay [14], 0.0039% [at 18.6 µM]. Moreover, the activity change in [10] was -0.0046% [at 18.6 µM]. Moreover, the fluorescence, % of Rose Bengal in [12] was -0.256% [at 18.6 µM].

Turning to `CCOc1ccc(NS(=O)(=O)c2ccc(N)cc2)nn1`, the Potency result in [1], in assay [2], in assay [3], in [5], in [15] and in assay [16] was “inactive” in each case. Further, the outcome in assay [6], in assay [7], in assay [8], in [18], in assay [10] and in [11] was inactive.
